Shown are actives, neighbours in structure and some others; about 32% of the full set was active somewhere.
CYP2C19 activ – human CYP2C19 activators, primary screen, biochemical, luminescence | recombinant CYP2C19, luciferin-H EGE luminescence; hits give high values; 0 = fully inhibited enzyme, 1 = untreated enzyme | 96,000 tested, under 10 active | Cytochrome P450 2C19 (Homo sapiens), P33261 | AID 1025, 2008 | activation factor at 5 µM;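 active = activation factor of at least 2 at 5 µM in the primary screen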;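 also: 0 = wells with 2.5 mM tranylcypromine and 1 = vehicle-only wells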
PostGolgi ctrl – growth inhibition of yeast control strain, primary screen, counter-screen for post-Golgi transport modulator project | efflux-deficient yeast background strain, growth absorbance A615, 16 h | inhibition, % at 10 µM | 98,000 tested, 5% active | AID 738, 2007
PostGolgi yeast – phenotypic screen on post-Golgi transport, primary screen; post-Golgi transport phenotypic cell assay; inhibition, % at 10 µM; 98,000 tested, 0.9% active; AID 739, 2007;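 also: yeast cells grown in 1536-well plates; yeast grown about 18 h at 30C before absorbance read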
CYP2C9 act – human CYP2C9 activators, primary screen, biochemical, luminescence | recombinant CYP2C9, luciferin-H conversion; hits give high values; factor 1 = untreated enzyme, 0 = blocked | activation factor at 5 µM | 96,000 tested, 1.4% active;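 active = activation factor of 2 or more for CYP2C9 at a 5 µM dose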;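 also: 0 = sulfaphenazole-blocked wells and 1 = vehicle-only wells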
CYP2C19 inh – blockers of cytochrome P450 2C19 activity – biochemical, luminescence, ADME assay, primary screen; P33261; CYP2C19 Supersomes, luciferin-H EGE luminescence, 30 min; inhibition, % at 5 µM; 96,000 tested, 21% active; AID 778, 2007;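 active = CYP2C19 inhibition above a set limit at 5 µM in the primary screen, cut at about 50% in these data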;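 also: plate controls were negative control wells for no effect and 2.5 mM tranylcypromine positive control for full effect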
CYP2C9 inh – blockers of cytochrome P450 2C9 activity – biochemical, luminescence, ADME assay, primary screen | 96,000 tested, 20% active | inhibition, % at 5 µM | CYP2C9 Supersomes, luciferin-H conversion | AID 777, 2007;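 active = blocking of liver enzyme CYP2C9 beyond about 50% at 5 µM, limit read from the data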
Active calls of the source: *; / = no result shown. Rule as the data show it, unless noted: active = inhibition above about 30%; inactive = the rest.

SMILES	CYP2C19 activ	PostGolgi ctrl	PostGolgi yeast	CYP2C9 act	CYP2C19 inh	CYP2C9 inh
CCCNC(=O)c1ccc2nc(-c3ccccc3)c(-c3ccccc3)nc2c1	0.9	27	10	0.5	7	51*
Cc1ccc(-c2nnc(-c3cccc(NC(=O)c4cccs4)c3)o2)cc1	0.4	-1	9	0.2	55*	78*
COc1ccc(/C=C/C(=O)c2ccccc2)cc1COc1ccccc1F	0.6	5	-9	0.3	41	74*
Cn1c(SCC(=O)N(Cc2ccccc2)C(C)(C)C)nc2ccccc21	0.5	27	-5	1.4	50*	-38
COc1ccc(-c2nnc(SCc3nnc(-c4ccccc4)o3)n2-c2ccccc2)cc1	1.1	17	-17	1	-8	-2
CCOc1ccc(C(CC(=O)O)NS(=O)(=O)c2ccc(C)cc2)cc1OC (stereo not drawn)	1.1	8	-7	1.1	-11	-6
CC(NC(=O)Nc1ccccc1O)(C(F)(F)F)C(F)(F)F	0.7	-1	-6	1	27	-4
CCOc1ccc(Oc2ccc(-c3nnc(-c4ccccc4)o3)cc2[N+](=O)[O-])cc1	0.9	-10	-6	0.9	12	13
CCCC(c1nnnn1Cc1ccccc1)N1CCN(c2ccccc2OC)CC1 (stereo not drawn)	0.4	5	27	0.5	57*	49
CCOc1cc(/C=N/n2cnnc2)ccc1O	0.8	0	0	0.9	18	11
Cc1cccc(C)c1NC(=O)CSc1nc(COc2ccccc2)nc2ccccc12	0.3	10	11	0.1	66*	90*
CCC(=O)Nc1ccc(S(=O)(=O)NCc2ccco2)cc1	0.8	8	12	1.1	18	-6
COc1ccccc1NC(=O)COc1ccc(Br)cc1CO	0.4	10	-5	0.7	55*	31
O=C(Cc1ncc(C(F)(F)F)cc1Cl)N1CCN(c2ccccn2)CC1	0.8	7	-1	1.2	18	-18
Cc1ccc(NC(=O)C2CCCN(c3ncccn3)C2)cc1F (stereo not drawn)	0.6	7	-7	0.7	42	33
Cc1cc(=O)[nH]c(SCCOc2ccc3c(c2)CCC3)n1	1	1	4	1.1	4	-12
CC(C)NC(=O)CC(c1ccccc1)c1cc(Br)ccc1O (stereo not drawn)	0	14	9	0.1	95*	90*
CC(=O)c1cnc2nc(C)nn2c1C	0.9	-5	32*	1	6	-3
C=CCn1c(NC(=O)CC)c(C(=O)OCC)sc1=S	0.5	3	-4	0.7	52*	32
Cc1noc(C)c1CSc1nc2sc3c(c2c(=O)n1C)CCCC3	0.8	40*	0	0.6	19	40
CC(=O)c1c(C)nc2ccc(Br)cc2c1C(=O)O	1	2	4	0.8	4	15
CC1(C)CC(=O)C2=C(C1)NC(SCC(=O)Nc1ccccc1)=C(C#N)C21CCCCC1	0.5	3	0	0.5	47	48
CS(=O)(=O)N(Cc1nnc(-c2cccs2)o1)c1ccc(Cl)cc1F	0	18	-5	0.1	99*	88*
O=c1[nH]c(CSc2nnc(-c3cccnc3)n2C2CCCCC2)nc2ccccc12	0.4	2	11	0.9	62*	7
Cc1nnc(SCc2ccccc2C#N)n1-c1ccccc1	0.6	6	2	0.9	38	10
CSc1nc(C2CC2)cc(-c2cccs2)c1C#N	0.9	9	13	1.2	5	-16
CCOC(=O)C(NC(C)=O)(Nc1ccc(S(=O)(=O)Nc2onc(C)c2C)cc1)C(F)(F)F (stereo not drawn)	1	-4	35*	1.1	4	-13
CC(C)(C)NC(=O)c1cccc(NC(=O)c2ccc(NC(=O)c3ccco3)cc2)c1	0.3	10	-8	0	74*	97*
Cc1ccc(S(=O)(=O)NNC(=O)C2Cc3c(ccc4ccccc34)O2)cc1 (stereo not drawn)	0.8	14	12	0.4	20	56*

Screens as filed in PubChem BioAssay.
